High-throughput results from PubChem BioAssay.
In the library only some 8% were active in any assay of this set; here they are far more common.
KB-V1 MDR tox: qHTS assay for MDR1-selective chemotherapeutics: Primary screen using the drug-selected MDR subline cells KB-V1 | KB-V1 MDR cells viability, CellTiter-Glo, 72 h | Potency, µM (doses to about 46.1 µM), usual class: cytotoxic | actives 3.4% (n = 400,000) | AID 1347076, 2019; also: nearly all actives have a fitted effect of over 60% in size
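In this primary screen, KB-V1 cells overexpressing P-gp are incubated with library compounds (lowest to highest concentration) for 72 h at 37 degrees C before a luminescent ATP viability read.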
KB-3-1 tox: qHTS assay for MDR1-selective chemotherapeutics: Primary screen using the parental adenocarcinoma cell KB-3-1. Potency, µM (series often up to 46.1 µM), usual class: cytotoxic. KB-3-1 viability, CellTiter-Glo ATP luminescence, 72 h. actives 1.4% (n = 400,000); also: nearly all actives have a fitted effect of over 60% in size
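Using CellTiter-Glo luminescence, growth of non-resistant KB-3-1 adenocarcinoma cells is assessed 72 h after pin-tool compound addition at 37 °C. Normalized responses across the concentration series yield fitted curves.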
HT1080-NT tox: qHTS for induction of synthetic lethality in tumor cells producing 2HG: qHTS for the HT-1080-NT fibrosarcoma cell line; AID 686970, 2013; actives 1.6% (n = 360,000); HT-1080-NT fibrosarcoma viability, CellTiter-Glo ATP luminescence, 48 h; Potency, µM (doses to about 46.1 µM), usual class: cytotoxic;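 also: NT is the 2HG producing partner of a matched IDH1 knockdown line; nearly all actives have a fitted effect of over 55% in size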
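Read-out is CellTiter-Glo luminescence after 10 minutes at room temperature, following 48 hours' compound treatment of HT-1080-NT cells (750 cells/well, RPMI, 5% FBS, 37 degrees C).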
HT1080 IDH1KD tx: qHTS for induction of synthetic lethality in tumor cells producing 2HG: qHTS for the HT-1080-IDH1KD cell line; Potency, µM (highest dose often 46.1 µM), usual class: cytotoxic; HT-1080 IDH1 knockdown viability, ATP luminescence, 48 h; actives 2% (n = 360,000); AID 686971, 2013
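Viability of IDH1-knockdown HT-1080 fibrosarcoma cells was assessed by CellTiter-Glo after 48 h at 37 °C with titrated compound; concentration-effect curves were classified by fit quality and response size.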
MCF10A rereplic: A quantitative high throughput screen for small molecules that induce DNA re-replication in MCF 10a normal breast cells; AID 624296, 2012; actives 2.9% (n = 350,000); MCF 10A DNA re-replication, Hoechst nuclear intensity, 48 h; Potency, µM (series often up to 46.1 µM), actives largely listed as activators; also: nearly all actives have a fitted effect of over 50% in size
SW480 rerep: A quantitative high throughput screen for small molecules that induce DNA re-replication in SW480 colon adenocarcinoma cells; SW480 DNA re-replication, Hoechst DNA content imaging, 48 h; Potency, µM (titrated, usually from 46.1 µM), actives largely listed as activators; actives 1.8% (n = 340,000); AID 624297, 2012; also: nearly all actives have a fitted effect of over 55% in size
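Compounds, transferred as 23 nL by pin tool, were incubated with cells for 48 hr; DNA content per nucleus was then quantified by Hoechst staining and fluorescence plate imaging.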
A number is an active result; – = inactive; ? = inconclusive; · = no result shown. Calls follow the shape of the dose curve; as a rule, active = well fitted curve in the direction sought with a large enough effect; inconclusive = small, poorly fitted or top-dose-only effect, or another doubt; inactive = no such curve, though single readings can be large; an effect the other way counts as inactive or inconclusive.

SMILES	KB-V1 MDR tox	KB-3-1 tox	HT1080-NT tox	HT1080 IDH1KD tx	MCF10A rereplic	SW480 rerep
COc1ccc(CNc2nc3c(c(=O)n(Cc4ccc(Cl)cc4)c(=O)n3C)n2C)cc1	16.4µM	?	?	–	–	?
CC(=O)Oc1ccccc1Cn1c(C)c(C(=O)NCc2cccc([N+](=O)[O-])c2)sc1=O	18µM	–	–	–	·	·
Cc1cccc(Nc2nc(N)c([N+](=O)[O-])c(NCc3ccco3)n2)c1	7.3µM	?	?	?	?	?
CCCCNCCOCCOc1ccc(C)cc1Br	16µM	–	–	–	?	?
COC(=O)c1cn(C(=O)c2ccccc2Cl)c2ccccc12	–	?	–	?	?	–
COc1ccc(C2=C(C)C(=O)N(Cc3ccc(C(=O)Nc4cc(C)ccc4C)cc3)S2(=O)=O)cc1	–	–	·	·	·	·
Cc1ccc(C)c(NC(=O)NNC(=O)c2cc3ccccc3cc2O)c1	–	–	–	–	15µM	–
COc1ccccc1CNC(=O)CCCCn1c(=O)c2ccccc2n(CC(=O)Nc2cccc(Cl)c2)c1=O	?	–	·	·	·	·
O=C(CCS(=O)(=O)c1cc(Br)cc2c1N(C(=O)C1CC1)CC2)Nc1ccc(F)cc1	–	–	·	·	·	·
Cc1ccc(C=NNC(=O)c2cc(-c3cccnc3)nc3ccccc23)o1	?	?	?	?	5.2µM	7.3µM
O=C(c1ccc2c(c1)OCO2)C1CCCN(C2CCN(CCc3ccccc3)CC2)C1 (stereo not drawn)	–	–	10µM	23µM	?	?
Cc1cc2c(cc(C(=O)OCC(=O)NC3CCCCC3)n2C)o1	?	–	–	–	26µM	?
O=S(=O)(c1ccc(Cl)cc1)N1CCN(S(=O)(=O)N2CCCCCC2)CC1	–	–	–	–	–	–
CC[C@@]1(O)CC2CN(CCc3c([nH]c4ccccc34)[C@](C(=O)OC)(c3cc4c(cc3OC)N(C)C3[C@@](O)(C(=O)OC)C(OC(C)=O)[C@]5(CC)C=CCN6CC[C@@]43C65)C2)C1 (stereo partly drawn)	·	·	·	·	?	0.67µM
O=C1NC(Cc2ccccc2)c2nc3cc(F)c(F)cc3c(=O)n2-c2cc3ccccc3cc21 (stereo not drawn)	?	15µM	?	?	·	·
C#CCn1c(=NC(=O)c2ccc(S(=O)(=O)N3CCCc4ccccc43)cc2)sc2cc(S(N)(=O)=O)ccc21	–	?	–	–	–	–
Cc1ccc(S(=O)(=O)N(Cc2ccc(Cl)cc2)c2ccccc2C(=O)NCc2ccco2)cc1	18µM	–	–	–	?	?
CCOc1ccc(NC(=O)CC2C(=O)N(c3ccc(OC)cc3)C(=O)N2CCc2cccs2)cc1 (stereo not drawn)	18µM	–	–	–	–	–
COc1ccc(CCNC(=O)C2CCN(S(=O)(=O)N3CCC(C)CC3)CC2)cc1OC	21µM	?	–	–	–	–
CC1(C)C[C@H](O)[C@]2(CO)[C@H](O)C[C@]3(C)C(=CCC4[C@@]5(C)CC[C@H](O)C(C)(C)C5CC[C@]43C)[C@@H]2C1 (stereo partly drawn)	?	?	21µM	?	?	–
COc1ccc(C(=O)NC(=S)Nc2ccccc2N2CCCCC2)cc1[N+](=O)[O-]	?	?	–	–	?	–
O=C(CNC(c1ccccc1)c1ccccc1)Nc1ccccc1-c1ccccc1	15µM	?	–	–	?	–
Cc1ccc(C(=O)Nc2ccc3oc(-c4ccccc4C)nc3c2)cc1	–	–	·	·	·	·
CC(=O)N1CCN(c2ccc(NC(=O)c3ccc(Br)o3)cc2Cl)CC1	–	–	–	–	–	–
CCC(C)NCCCOc1ccc(Cl)cc1C(C)(C)C (stereo not drawn)	?	–	–	–	?	–
SMILES	KB-V1 MDR tox	KB-3-1 tox	HT1080-NT tox	HT1080 IDH1KD tx	MCF10A rereplic	SW480 rerep
Cc1ccc(S(=O)(=O)N(CCC(=O)NCC(c2ccccc2)N(C)C)c2ccccc2)cc1 (stereo not drawn)	10µM	–	–	–	–	–
CCc1ccc(OCC2c3cc(OC)c(OC)cc3CCN2C(=O)Cc2ccc(OC)c(OC)c2)cc1 (stereo not drawn)	–	–	·	·	·	·
CCc1cccc(NC(=O)Cn2c(=O)n(CCc3ccc(OC)c(OC)c3)c(=O)c3ccccc32)c1	–	?	·	·	·	·
CC(=Nc1ccccc1)C1=C(O)CCCC1=O	–	–	–	–	–	–
CCN1c2ccccc2N(C)C1(C)c1ccccc1 (stereo not drawn)	–	?	?	?	?	12µM
Cn1c(=O)cc2c3c(c(N4CCCCC4)ccc31)C(=O)c1ccccc1-2	–	–	–	–	–	?
COc1ccc(NC(=O)C2=C(C)Nc3nc(CCCO)nn3C2c2ccc(O)cc2)cc1 (stereo not drawn)	?	–	·	·	·	·
CCOc1ccc(C(NC(=O)CC)c2c(O)ccc3ccccc23)cc1 (stereo not drawn)	–	?	?	?	?	9.2µM
CC(=O)C[n+]1cccc(Br)c1	–	–	·	·	·	·
Cc1cccc(NC(=O)C2CCCN(S(=O)(=O)c3c(C)noc3/C=C/N(C)C)C2)c1C (stereo not drawn)	–	–	·	·	·	·
O=C(CN1C(=O)COc2ccc(Cl)cc21)Nc1cccc(C(=O)O)c1	?	–	·	·	·	·
CSc1ccc(C2C(C#N)=C(N)Oc3c2ccc(=O)c2c(C)oc(C)c32)cc1 (stereo not drawn)	–	–	?	?	18µM	–
Cc1ccc2nc3c(cc(C(=O)NCc4ccccc4)c(=N)n3CCCn3ccnc3)c(=O)n2c1	–	–	–	–	8.2µM	5.2µM
COc1cc(OC)cc(C(=O)OCC(=O)Nc2nnc(-c3ccccc3)o2)c1	?	–	–	–	–	–
Cc1ccc(S(=O)(=O)N2CCN(c3nc(-n4cncn4)nc4ccccc34)CC2)cc1	·	·	–	–	·	·
Nc1nc(SCC(=O)c2cc3ccccc3o2)n[nH]1	–	–	–	–	–	–
COc1ccc2[nH]c(=O)cc(C(=O)O)c2c1	–	–	–	–	–	–
